PubChem BioAssay AID1063 (University of Pittsburgh Molecular Library Screening Center, 2008)
Out of some 200,000 compounds screened, about 18,000 (9%) were called active. The sample as a whole holds a higher share of actives than the screen did. Unmarked numbers belong to inactive results. No stated cut-off is given here; in the data, active means inhibition above about 50%; inactive means the rest.

Assay: Leishmania major promastigote growth inhibition, primary screen (AID 1063);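 further: promastigotes grown with compound for 44 hours at 28 °C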
Conditions: Leishmania major promastigotes, resazurin fluorescence viability; at 10 µM; stronger effect = higher value

| SMILES | inhibition |
| --- | --- |
| CCc1ccc2c(c1)C1(NN=C(c3ccccc3)S1)C(=O)N2 (stereo unspecified) | 99.1% (active) |
| CCn1c(-c2ccncc2)n[nH]c1=S | -0.2% |
| O=C(NNC(=S)Nc1ccccc1)c1cccc(S(=O)(=O)N2CCOCC2)c1 | -4.58% |
| C/C(=N\NC(=O)c1cccnc1)c1ccc(-n2ccnc2)cc1 | -1.06% |
| COC(=O)c1cc(NC(=O)CN2CCN(C(C)=O)CC2)cc(C(=O)OC)c1 | 2.15% |
| CCOC(=O)C1=C(C)NC(SC)=NC1c1ccccc1 (stereo unspecified) | 8.85% |
| Cn1cc([N+](=O)[O-])c(C(=O)Nc2ccc3c(c2)OCCO3)n1 | 10.7% |
| COc1ccc2nc(Nc3nc4ccc(NC(C)=O)cc4s3)sc2c1 | 6.91% |
| CCCCn1nc(C(=O)Nc2ccc(S(=O)(=O)Nc3ncccn3)cc2)c2ccccc2c1=O | -10.7% |
| Cc1nn(-c2ccccc2)c(Cl)c1C(=O)Nc1ccccc1 | 1.56% |
| O=C(NCCN1CCOCC1)[C@H](Cc1ccccc1)N1C(=O)c2ccccc2C1=O | -3.08% |
| CN(C)c1ccc(C=NCCc2ccc(S(N)(=O)=O)cc2)cc1 | 3.91% |
| O=C1NCC(=O)N(Cc2ccccc2)/C1=C/c1ccccc1 | -0.36% |
| COc1ccc(OC)c(NC(=O)CN2CCN(C(=O)c3ccco3)CC2)c1 | -1.17% |
| COc1cc(OC)c(C(=O)Nc2ccccc2-c2ccccc2)cc1OC | 82.5% (active) |
| Cc1csc(CN(C)C(=O)CC2C(=O)NCCN2CC(C)(C)C)n1 (stereo unspecified) | -1.56% |
| N=C(N)SCc1cccc2ccccc12 | 5.8% |
| COc1ccc(Cl)cc1NC(=O)CN(C)Cc1ccc(OC)c(OC)c1 | 1.17% |
| COc1ccc(CCNC(=O)CN(c2ccccc2)S(C)(=O)=O)cc1OC | -7.09% |
| CC(C)CCN1CCN(Cc2ccc(C(F)(F)F)cc2)CC1CCO (stereo unspecified) | 87.1% (active) |
| Cc1ccc(C)c(NC(CC(=O)c2ccccc2)C(=O)OCC(=O)c2cccs2)c1 (stereo unspecified) | 17.1% |
| CCSc1ccccc1C(=O)Nc1ccc2c(c1)OCO2 | 7.96% |
| CCOC(=O)C(CC)/C(C)=N\NC(=O)c1cccc(C)c1 (stereo unspecified) | -5.28% |
| COc1ccc(C2CC(c3cccs3)=NN2c2ccccc2)cc1 (stereo unspecified) | -1.67% |

| SMILES | inhibition |
| --- | --- |
| S=C1Nc2cc(Cl)ccc2Sc2ccccc21 | -5.54% |
| CCCCCc1nnc(NC(=O)c2ccc(=O)n(C)n2)s1 | 1.57% |
| COc1cc(NC(=S)N2CCCC(C)C2)c(OC)cc1Cl (stereo unspecified) | 6.09% |
| CC(C)C(=O)Nc1c(O)c2ccccc2[nH]c1=O | -11.4% |
| CC(=O)Nc1ccc(Nc2c([N+](=O)[O-])cc(S(C)(=O)=O)cc2[N+](=O)[O-])cc1 | 10.8% |
| CCOC(=O)C1CCN(S(=O)(=O)c2cc(F)ccc2OC)CC1 | 6.21% |
| COc1ccc(-c2nn(C)c(=O)c3ccccc23)cc1NC(=O)COc1ccccc1 | 8.76% |
| Cn1cc(CN2CCCC(CO)C2)c(-c2ccc(Oc3ccccc3)cc2)n1 (stereo unspecified) | 88.6% (active) |
| Cc1cccc(NC(=O)/C(=C\c2ccco2)NC(=O)c2ccccc2)c1 | 3.51% |
| COCCNC(=O)c1ccccc1NS(=O)(=O)c1ccc(C)c([N+](=O)[O-])c1 | 54.5% (active) |
| Oc1c(C(c2ccccn2)N2CCOCC2)ccc2cccnc12 (stereo unspecified) | 5.34% |
| CC(=O)c1ccc(NC(=S)NC(=O)CC(C)C)cc1 | -4.65% |
| COc1cc(/C=N\Nc2ccc([N+](=O)[O-])cn2)ccc1OCC(=O)O | 4.37% |
| N#CCC(=O)N/N=C/c1ccc(SCC(=O)Nc2ccccc2)o1 | -1.51% |
| Cn1cc(/C=C/c2nc3ccccc3c(=O)n2-c2cccc([N+](=O)[O-])c2)c2ccccc21 | 63.9% (active) |
| CC1CCCCC1NC(=O)CN1CCC(O)(c2ccc3c(c2)OCO3)CC1 (stereo unspecified) | 30.1% |
| O=C(NCCCN1CCCCCC1)c1ccc(N2CCCC2=O)cc1 | 0.31% |
| C=CCn1c(SCc2c(C(=O)OC)sc(N)c2C(=O)OC)nnc1-c1ccc(Cl)cc1 | 50.9% (active) |
| C=CCN1C2CCCC1CC(NC(=S)Nc1cccc(OC)c1)C2 (stereo unspecified) | 54.3% (active) |
| CC(C)(C)C(=O)CSc1nc2ccccc2o1 | 4.86% |
| CCOC(=O)C1CCN(CCC(=O)Nc2cccc(C)c2)CC1 | 92.7% (active) |
| COc1ccc(/C=N/Nc2nc3ccccc3c(=O)[nH]2)cc1 | 36.7% |
| FC(F)(F)c1cccc(N/N=C/c2ccccc2)c1 | -13.1% |
| CN(C)CCOc1cccc(Br)c1 | -3.33% |

| SMILES | inhibition |
| --- | --- |
| Cn1cc(-c2ccccc2)cc(C#N)c1=O | -20% |
| O=C(Nc1ccc2c(c1)C(=O)OC2)Nc1cccc2ccccc12 | -3.46% |
| COc1ccccc1OCCC(=O)OCC(=O)NC(=O)NC(C)(C)C | -5.7% |
| Cc1[nH]c2ccccc2c1C(=O)COC(=O)c1c(-c2ccccc2)noc1C | 95.7% (active) |
| C/C(N)=C(/C#N)C(=O)COC(=O)C1CCN(C(=O)c2ccc(Cl)cc2)CC1 | -2.84% |
| Cn1nnnc1NCc1ccc(Cl)c(Cl)c1 | 6.1% |
| CC(C(=O)NCC1CCCCC1)N(C)Cc1cccc(Cl)c1 (stereo unspecified) | -1.13% |
| CCOc1ccc(CN(Cc2ccco2)C(c2cccs2)c2nnnn2C(C)(C)C)cc1 (stereo unspecified) | 73% (active) |
| O=C(CN1CCN(C(=O)c2cccc(F)c2)CC1)Nc1ccccc1F | -5.19% |
| CSc1ncnc2sc(C)c(C)c12 | -8.93% |
| O=C(COC(=O)CC1CC2CCC1C2)NC(=O)NC1CCCC1 (stereo unspecified) | -2.24% |
| CC(=O)Nc1ccc(NC(=O)CSc2nnc(COc3ccccc3C)n2CC2CCCO2)cc1 (stereo unspecified) | -3.47% |
| COC(=O)COc1ccc(S(=O)(=O)N2CCOCC2)cc1 | -7.05% |
| O=C(CN1CCCCCC1)N1c2ccccc2Sc2ccc(C(F)(F)F)cc21 | 46% |
| COc1cccc(-n2c(=O)c3c(C)c(C(=O)N(C)C)sc3n(CC(=O)NCCc3ccc(OC)c(OC)c3)c2=O)c1 | 2.17% |
| Cc1[nH]c2ccccc2c1C(=O)CSCC(=O)O | 13.6% |
| Nc1cccc(-c2cc(-c3ccccc3)nc(-c3cccc(N)c3)n2)c1 | 64% (active) |
| CNC(=S)Nc1ccc([N+](=O)[O-])cc1 | 6.53% |
| COc1ccc(CCNC(=O)CSc2nc3[nH]ncc3c(=O)n2-c2cccc(C(F)(F)F)c2)cc1OC | -7.3% |
| O=C(Nc1ccc(F)cc1)C1CCN(C(=O)c2ccc([N+](=O)[O-])cc2)CC1 | 5.08% |
| Cc1ccc(NC(=O)CCN2CCc3ccccc3C2)cc1 | 5.9% |
| Nc1nc(SCC(=O)N2CCN(S(=O)(=O)c3ccc(Cl)cc3)CC2)n[nH]1 | -1.03% |
| COc1ccc(NC(=S)NCC2CCN(c3ccc(OC)cc3)C2)cc1 (stereo unspecified) | 74.9% (active) |
| CC(NC(=O)Nc1ccc2c(c1)OCO2)c1ccncc1 (stereo unspecified) | -3.06% |

| SMILES | inhibition |
| --- | --- |
| COc1cc(OC)cc(-c2nc3nc(C)c(CCC(=O)NCc4ccco4)c(C)n3n2)c1 | 2% |
| O=C(Nc1ccccc1)N1CCN(Cc2ccccc2)CC1 | -1.08% |
| COc1ccccc1Cn1c(C)nnc1-c1cnn(C)c1N | 0.00407% |
| O=C(O)c1ccc(/C=N/NC(=S)NCc2ccccc2)cc1 | -3.57% |
| C/C=C/c1ccc(OCCCCN2CCC(C)CC2)c(OC)c1 | 95.6% (active) |
| CCC(=O)OCCNc1nc(-c2ccccc2)nc2ccccc12 | 88.4% (active) |
| CC(=O)c1cnc(SCC(=O)O)nc1C | -12.2% |
| C=CCNc1nnc(C)c2ccccc12 | 8% |
| Cc1onc(-c2ccccc2Cl)c1C(=O)OCC(=O)c1ccccc1 | 88% (active) |
| O=C(Nc1ccc2ccccc2c1)Nc1ccc2snnc2c1 | 100% (active) |
| Cc1[nH]c2ccccc2c1CCN(Cc1cccs1)C(=S)NC(C)(C)C | -1.09% |
| O=C(CN1CCN(c2ccccc2F)CC1)c1ccc2c(c1)OCO2 | 8.93% |
| CC(=O)N/C(=C/c1ccc(Cl)cc1)C(=O)NCCc1c[nH]c2ccccc12 | 92.8% (active) |
| CC(=O)c1ccc(NC(=S)N(Cc2ccccc2)C(C)C2CC2)cc1 (stereo unspecified) | 11.1% |
| CCOC(=O)c1[nH]cnc1C(=O)Nc1ccccc1C | 4.69% |
| O=C(c1ccc(C(F)(F)F)cc1)C1CCCN(C(=O)c2csnn2)C1 (stereo unspecified) | -5.59% |
| O=C(COC(=O)CCc1ccc(S(=O)(=O)N2CCOCC2)cc1)Nc1cccc(Cl)c1 | -4.95% |
| NC(=O)COc1ccc(C23CC4CC(CC(C4)C2)C3)cc1 | 2.36% |
| Nc1nc(-c2sc3nc4c(cc3c2N)CCCC4)nc(N2CCOCC2)n1 | 47% |
| CCOc1ccc(Nc2oc(Cc3ccccc3)nc2C#N)cc1 | 99.7% (active) |
| N#Cc1c(N)nc2c3c(sc(=N)c2c1N)NC(=O)CC3c1ccccc1Cl (stereo unspecified) | 75.7% (active) |
| O=C(COc1ccc([N+](=O)[O-])cc1)Nc1ccc(N2CCCC2)cc1 | 86.2% (active) |
| COc1ccccc1N1CCN(C(=O)CN(Cc2ccc(Cl)cc2)S(C)(=O)=O)CC1 | -0.49% |
| CCc1ccc(Nc2nnc(SCC(=O)c3ccc4c(c3)NC(=O)CO4)s2)cc1 | -5.5% |
